In PubChem BioAssay (Tox21):
Records with an inconclusive call do not appear. Values without a mark were called inactive. Calls follow the shape of the dose curve; as a rule, active = well fitted cell-killing curve with a large enough effect in the repeat runs; inconclusive = weak or mixed curves; inactive = flat fitted curve, though single readings scatter.

test: qHTS assay to identify small molecule antagonists of the TGF-beta/Smad signaling pathway - cell viability counter screen (AID 1346824); conditions: SBE-bla HEK293T viability, CellTiter-Glo luminescence; series mostly up to 76.8 µM; viability change, negative = cytotoxic: at the top concentration; also: nearly all actives have a fitted effect of over 50% in size
Excerpt: U.S. Tox21 Program National Center for Advancing Translational Sciences [NCATS] NIH Chemical Genomics Center [NCGC] U.S. Environmental Protection Agency [EPA] National Institutes of Environmental Health Sciences [NIEHS] National Toxicology Program [NTP] U.S. Food and Drug Administration [FDA] Tox21 Assay Overview: Transforming growth factor beta (TGF-beta) superfamily consists of a large number of structurally related dimeric proteins that act as hormones or local mediators in regulating a wide range of biological functions. This superfamily includes TGF-betas themselves, the bone morphogenetic proteins (BMPs) and the activins. These ligands induce oligomerization of serine/threonine receptor kinases and phosphorylate the cytoplasmic signaling molecules of Smad protein family. CellSensor SBE-bla HEK 293T cell line (Life Technologies, Carlsbad, CA), responsive to TGF-beta was used to screen Tox21 10K compound library for identification of agonists/antagonists of the Smad signaling pathway. This cell line contains a beta-lactamase reporter gene under control of the Smad binding element (SBE) stably integrated into HEK 293T cells. Also cytotoxicity of the compounds was tested in parallel by measuring the cell viability using CellTiter-Glo assay system in the same wells.
Tox21 Assay Protocol Summary: SBE-bla HEK 293T cells were dispensed at 4,000/well in 5 uL of assay medium into black wall/clear-bottom 1536-well plates using a Multidrop Combi (ThermoFisher Scientific, Waltham, MA) dispenser. After the assay plates were incubated at 37 C and 5% CO2 for an overnight, 23 nL of compounds dissolved in DMSO, positive controls or DMSO only was transferred to the assay plate by a Pintool station (Kalypsys, San Diego, CA). Compound transfer was followed by the addition of 1 uL of 0.25 ng/mL TGF-beta1 or assay buffer using two separate tips of Flying Reagent Dispenser (FRD, Aurora Discovery, San Diego, CA). The assay plates were incubated at 37 C and 5% CO2 for 5 hr. One uL of LiveBLAzer B/G FRET substrate (Life Technologies) was added using a Flying Reagent Dispenser (FRD, Aurora Discovery, San Diego, CA) and the plates were incubated at room temperature for 2 hr. Fluorescence intensity (405 nm excitation, 460 nm and 530 nm emissions) was measured using an Envision plate reader (PerkinElmer, Shelton, CT). For cytotoxicity read, 4 uL of CellTiter-Glo reagent (Promega Corporation, Madison, WI) was added to each well of the assay plates using FRD. After 30 min incubation at room temperature, the luminescence intensity was measured using ViewLux plate reader (PerkinElmer).
% is scaled to controls: 0 for no effect and ±100 for the full control effect.

Row | Structure (SMILES) | viability change, negative = cytotoxic
1 | CCCCN(CCC(=O)OCC)C(C)=O | 8.76%
2 | FB(F)F | 1.37%
3 | C=CC(=O)OCCCl | -4.9%
4 | NO | 6.89%
5 | C[C@@H]1C[C@H]2[C@@H]3C[C@H](F)C4=CC(=O)C(Cl)=C[C@]4(C)[C@@]3(F)[C@@H](O)C[C@]2(C)[C@@]1(O)C(=O)CO | -9.17% [at 35.3 µM]
6 | CC(C)C(=O)OC(=O)C(C)C | 24.9%
7 | O=C(O)CNC(=O)c1ccccc1 | -8.43% [at 35.3 µM]
8 | CC(=O)Oc1cccc(C)c1 | -0.554% [at 35.3 µM]
9 | CCCCCCCCN1CCCC1=O | 8.63%
10 | CC(C#N)(CCC(=O)O)N=NC(C)(C#N)CCC(=O)O (stereo not given) | 8.86%
11 | CCCCCC(C)N (stereo not given) | -4.21% [at 35.3 µM]
12 | OCCCCCO | 1.51%
13 | COc1ccccc1OCC1CNC(=O)O1 (stereo not given) | 14.7% [at 35.3 µM]
14 | CO[C@@]1(NC(=O)C(C(=O)O)c2ccc(O)cc2)C(=O)N2C(C(=O)O)=C(CSc3nnnn3C)CO[C@@H]21 (stereo not given in full) | 1.04% [at 35.3 µM]
15 | CCCc1nn(C)c2c(=O)[nH]c(-c3cc(S(=O)(=O)N4CCN(C)CC4)ccc3OCC)nc12 | 5.02% [at 35.3 µM]
16 | CC1=CC(=O)[C@H]2C[C@@H]1C2(C)C | 3.1%
17 | CC(C)(C)C(=O)c1ccccc1 | -6.19%
18 | CC(=O)c1cnccn1 | 2.9%
19 | C=C(C)C(=O)OCC1CCCO1 (stereo not given) | 1.2%
20 | CCC(C(=O)NC(=O)NC(C)=O)c1ccccc1 (stereo not given) | 0.277% [at 35.3 µM]

Row | Structure (SMILES) | viability change, negative = cytotoxic
21 | C=COCC1CCC(COC=C)CC1 (stereo not given) | 0.273%
22 | Clc1cc(Cl)c(Cl)nc1Cl | 5.73%
23 | O=Cc1cccc(Br)c1 | -2.92%
24 | CC1=CCC(O)(C(C)C)CC1 (stereo not given) | 9.75%
25 | CC(CC=O)CC(C)(C)C (stereo not given) | -6.83%
26 | C=CN1CCCCCC1=O | 12.6%
27 | Cc1onc(-c2c(Cl)cccc2Cl)c1C(=O)Cl | 2.68% [at 35.3 µM]
28 | CCCCOC(=O)CCC(C)=O | -0.787%
29 | CCOC(=O)COc1cc(-n2ncc(C(F)(F)F)c(C)c2=O)c(F)cc1Cl | -1.86%
30 | NC(=O)NC1N=C([O][Al])NC1=O (stereo not given) | 4.94% [at 35.3 µM]
31 | O=C(O)CNC(=O)c1ccc(CO)o1 | -2%
32 | CC1=NN(c2cccc(S(=O)(=O)O)c2)C(=O)C1 | 9.15%
33 | CC(=O)c1ccccc1[N+](=O)[O-] | 3.82%
34 | NC(N)=NCCN1CCCCCCC1 | 2.08% [at 0.29 µM]
35 | CN1CCN(c2cc3c(nn2)Oc2ccccc2N3C)CC1 | 1.43% [at 15.8 µM]
36 | Cc1cc(C)c(N=Nc2c(O)c(S(=O)(=O)O)cc3cc(S(=O)(=O)O)ccc23)cc1C | -0.1% [at 6.97 µM]
37 | C=COC(=O)C(C)(CC)CCC(C)C (stereo not given) | 6.83%
38 | O=S(=O)(O)c1cccc(S(=O)(=O)O)c1 | -1.69%
39 | CC(C)C[C@@H](N)C(=O)O | -3.28% [at 15.8 µM]
40 | c1ccc2sc(SN3CCOCC3)nc2c1 | -3.43% [at 35.3 µM]
